Data on 39 compounds can be found in PubChem BioAssay (EPA / NIEHS).

Structures are written as SMILES. Where “and” joins values, the source holds several entries; their conditions need not be identical. Identical values can stand only once. Records with an inconclusive call do not appear. Calls of active or inactive are those of the source. The calls were made as follows: active = hit-call score of the fitted dose curve at least 0.9, where 1 is the maximum; inconclusive = response in the unintended direction; inactive = score below 0.9.

Test [1] is described as follows: ACEA_AR_agonist_AUC_viability: ACEA Biosciences xCELLigence Real-Time Cell Analysis on Androgen Receptor Agonism for Viability (AID 2283775).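 As to AC50: viability read 80 hours after compound addition.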 In a few lines:
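Viability endpoint from xCELLigence impedance in 22Rv1 prostate cells at 80 h. Eight-point series, 100 uM maximum final.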

Test [2] is described as follows: ACEA_AR_antagonist_AUC_viability: ACEA Biosciences xCELLigence Real-Time Cell Analysis on Androgen Receptor Antagonism for Viability (AID 2283776).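 Also: 22Rv1 human prostate cancer cells growing on impedance electrode plates; area under impedance growth curve at 80 h after dosing as viability; hits lower the growth signal relative to DMSO meaning cytotoxicity.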 In a few lines:
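22Rv1 prostate cells, continuous dosing up to 100 uM final (0.5% DMSO max), duplicate plates. Growth measured by impedance; AUC at 80 h, loss of signal vs DMSO.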

A short description of test [3]: ACEA_ER_AUC_viability: ACEA Biosciences xCELLigence Real-Time Cell Analysis on Estrogen Receptor Agonism for Viability (AID 2283782).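 Also: hit means loss of impedance signal meaning reduced cell growth or viability.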 In a few lines: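 Read-out: real-time electrical impedance (RT-CES) area under curve, loss of signal taken as reduced viability, normalized to DMSO baseline. T-47D cells, charcoal-stripped serum medium, compounds up to 100 uM final, continuous exposure, 80 h.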

For `OC1CCCCC1`, in test [1], the call was inactive.

Regarding `OCCC(F)(F)C(F)(F)C(F)(F)C(F)(F)C(F)(F)C(F)(F)C(F)(F)C(F)(F)F`, the compound was called inactive in test [1], in test [2] and in test [3].

For the compound `CCCOC(=O)c1ccc(O)cc1`, the compound was called inactive in test [1] and in test [2].

On to `O=c1c(-c2ccc(O)cc2)coc2cc(O)ccc12`, for which, in test [1], the outcome was inactive.

As to `COCC(C)O` (stereo unspecified), the compound was called inactive in test [1] and in test [2].

Consider `Cc1ccc(S(=O)(=O)O)c(C)c1`, for which the compound was called inactive in test [1].

For the compound `COc1cc(CCC(=O)CC(=O)CCc2ccc(O)c(OC)c2)ccc1O`, the AC50 in test [1] is 68.5 µM (active). Besides, in test [3], the compound was classed as inactive.

Regarding `Cc1cc(C)c(O)c(C)c1`, the call in test [1] and in test [3] was inactive.

With `NC(=O)N(O)[C@@H]1C=C[C@H](Oc2cccc(Oc3ccc(F)cc3)c2)C1`, the half-maximal activity concentration (AC50) was 40.8 µM (active) in test [1] and 92.6 µM (active) in test [3].

As to `CCCCCCCCCCCCCC[N+](C)(C)C`, the concentration at half-maximal activity (AC50) in test [1] is 4.73 µM (active); in test [3], 15.9 µM (active) and 6.59 µM (active).

For `OCCC(F)(F)C(F)(F)C(F)(F)C(F)(F)C(F)(F)C(F)(F)F`, the outcome in test [1] and in test [3] was inactive.

`CCc1nn(C2CCCCC2)c2cc(C3(C#N)CCC(C(=O)O)CC3)ccc12` (stereo unspecified): the result in test [2] was inactive.

In the case of `CC(O)CO` (stereo unspecified), the outcome in test [1] and in test [3] was inactive.

As for `CCCCCCCCCCCCc1ccccc1S(=O)(=O)O`, the result in test [1] was inactive. Moreover, the concentration at half-maximal activity (AC50) in test [3] was 83.7 µM (active).

In the case of `OC1CCC(C2CCCCC2)CC1` (stereo unspecified), the AC50 in test [1] was 81.3 µM (active); in test [3], 83 µM (active) and 84.8 µM (active) and 86.7 µM (active).

For `c1ccc2c(c1)Cc1ccccc1-2`, the outcome in test [1] and in test [3] was inactive.

Consider `NC(=O)N1C(=O)C(C(=O)c2cc(Cl)cs2)c2cc(F)c(Cl)cc21` (stereo unspecified), for which the result in test [1] was inactive. The AC50 in test [3] is 87.5 µM (active).

`FC(F)(I)C(F)(F)C(F)(F)C(F)(F)C(F)(F)C(F)(F)I`: in test [3], the AC50 is 45 µM (active).

In the case of `CC(C)(C)c1cccc(C(C)(C)C)c1O`, the compound was classed as inactive in test [1] and in test [3].

With `CN1CCC[C@H]1c1cccnc1`, the outcome in test [1] and in test [3] was inactive.

On to `O=C(O)Cc1cc(I)c(Oc2cc(I)c(O)c(I)c2)c(I)c1`, for which the AC50 in test [1] was 51.7 µM (active). Also, the call in test [3] was inactive.

For `NCC(F)(F)C(F)(F)C(F)(F)C(F)(F)C(F)(F)C(F)(F)C(F)(F)F`, in test [3], the compound was called inactive.

On to `O=[N+]([O-])c1ccc(O)cc1`, for which the outcome in test [1] and in test [3] was inactive.

On to `ClC1=C(Cl)C(Cl)(Cl)C(Cl)=C1Cl`, for which the half-maximal activity concentration (AC50) was 74.8 µM (active) in test [1] and 71.2 µM (active) in test [3].

As to `CCCCCCC(=O)O`, the compound was classed as inactive in test [3].

As for `CC(=O)NC1(c2cccc(F)c2)CCN(CC[C@@]2(c3ccc(Cl)c(Cl)c3)CN(c3ccccc3)C(=O)CO2)CC1`, the AC50 in test [1] was 41.5 µM (active); in test [3], 11.8 µM (active).

For the compound `Cc1cc(CCN2CCN(c3nsc4ccccc34)CC2)cc2c1NC(=O)CC2(C)C`, the AC50 is 9.03 µM (active) in test [1] and 18.2 µM (active) in test [3].

In the case of `CCCCC[C@H](O)CC(=O)CCc1ccc(O)c(OC)c1`, the call in test [3] was inactive.

For the compound `C=C(C)C(=O)OCCC(F)(F)C(F)(F)C(F)(F)C(F)(F)C(F)(F)C(F)(F)F`, the result in test [1] and in test [3] was inactive.

On to `CC(O)C(=O)O` (stereo unspecified), for which the call in test [1] and in test [3] was inactive.

For `CC[C@H](C)[C@@H](C(=O)O)n1sc2ccccc2c1=O`, the compound was classed as inactive in test [2].

Consider `Oc1cc2ccccc2c2ccccc12`, for which the figures for the AC50 in test [1] and in test [3] were 18.1 µM (active) and 4.66 µM (active), respectively.

On to `CC(C)(C)CC(C)(C)c1ccc(O)c(-n2nc3ccccc3n2)c1`, for which the AC50 is 90.1 µM (active) in test [1] and 21.6 µM (active) in test [3].

`C[C@@H]1C[C@H]2[C@@H]3CCC4=CC(=O)C=C[C@]4(C)[C@@]3(F)[C@@H](O)C[C@]2(C)[C@@]1(O)C(=O)COP(=O)(O)O`: the result in test [3] was inactive.

For `CCN(CC)CCNc1ccc(CNC=O)c2sc3ccc(OC)cc3c(=O)c12`, the values for the concentration at half-maximal activity (AC50) in test [1] and in test [3] were 7.1 µM (active) and 83.2 µM (active), respectively.

For `CC1=C(/C=C/C(C)=C/C=C/C(C)=C/C(=O)O)C(C)(C)CCC1`, the AC50 in test [2] was 78.6 µM (active).

As for `CCc1ccc(CCOc2ccc(CC3SC(=O)NC3=O)cc2)nc1` (stereo unspecified), the AC50 in test [1] was 50 µM (active). Also, the outcome in test [3] was inactive.

On to `Nc1cccc2c(N)cccc12`, for which the call in test [3] was inactive.

Regarding `CCCOc1sc(C(=O)N2CCC(c3cc(CN)ccc3F)CC2)c(C)c1Br`, in test [3], the AC50 is 5.11 µM (active).
